Experiment [1] can be described thus: Cell Viability - BJ (AID 421; calls by dose curve;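 note: potency is the fitted concentration of half-maximal effect; cells exposed to compound for 40 hours at 37 °C before readout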). As to conditions: BJ fibroblast viability, qHTS. The method, boiled down:
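Cytotoxicity as drop in intracellular ATP (CellTiter-Glo, 20 min RT) after 40 hr compound exposure of BJ fibroblasts at 37 °C. Titrations scaled between DMSO and 100 uM tamoxifen, Hill-fitted for AC50.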
A general note: Quantitative high-throughput screening tests each substance at several concentrations.

The nature of experiment [2]: Cell Viability - MRC5 (AID 434; calls by dose curve;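 note: potency is the fitted concentration of half-maximal effect; cells exposed to compound for 40 hours at 37 °C; potency reflects cytotoxicity seen as loss of intracellular ATP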). As to conditions: MRC5 lung fibroblast viability, qHTS. The method, boiled down:
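Decrease in intracellular ATP, quantified by luciferase light output, reflects compound toxicity toward MRC5 cells exposed for 40 hr in complete culture medium. Concentration-response curves, scaled between DMSO and 100 uM tamoxifen, gave AC50 values.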

A short description of experiment [3]: Cell Viability - SK-N-SH (AID 435; calls by dose curve;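 note: potency is the fitted concentration of half-maximal effect; compound exposure lasted 40 h at 37 °C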). Conditions: SK-N-SH neuroblastoma cell viability qHTS. The essentials: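 Cells seeded at 1500 per well and incubated 5 hr at 37 °C. Compound added, then 40 hr at 37 °C. CellTiter-Glo added, 20 min at room temperature, luminescence read.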
For experiment [4], the target named is Mitogen-activated protein kinase 10 (Mus musculus) (UniProt Q61831). Description: JNK3 AlphaScreen Assay (AID 530; active = well fitted curve in either direction with a large enough effect, not every such curve was filed as active;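 note: kinase came from lysate of stimulated human HepG2 cells; signal reports phosphorylation of biotinylated GST-cJun 1-79 at Ser73 with 10 µM ATP; % is set by controls: 0 for no effect and ±100 for the full control effect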). Conditions: JNK3 lysate, c-Jun phosphorylation; series mostly up to 57.1 µM. The essentials:
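Biotinylated GST-cJun(1-79) served as substrate for JNK3 in HepG2 lysates stimulated with IL-1beta and TNF-alpha. ATP was 10 uM final, pH 7.6. Ser73 phosphorylation was quantified by AlphaScreen (680 nm excitation).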
For orientation: Alpha assays give light when donor and acceptor beads are brought close together.

Experiment [5] is described as follows: Cellular Toxicity (caspase-3) Renal Proximal Tubule (AID 667).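 Note: cells exposed to compound for 16 hours at 37 °C before detection; 0% = DMSO basal and 100% = 10 µM staurosporine.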 Conditions: renal proximal tubule cells; at 91.7 µM (top of the series) unless noted. The essentials:
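In qHTS format, rat primary proximal tubule cells seeded at 1000 per well are exposed to compounds for 16 hours at 37 °C. An increase in Caspase-Glo 3/7 luminescence indicates caspase activation.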

In experiment [6] the target is Cytochrome P450 3A4 (Homo sapiens) (UniProt P08684). Description: qHTS Assay for Inhibitors and Substrates of Cytochrome P450 3A4 (AID 884). Note: % is set by controls: 0 for no effect and ±100 for the full control effect; nearly all actives have a fitted effect of over 50% in size. As to conditions: recombinant CYP3A4, Luciferin-PPXE luminescence; series mostly up to 57.1 µM. The essentials:
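Luminescent readout of luciferin produced by CYP3A4 (20 nM) dealkylation of Luciferin-PPXE, 25 uM (its KM). NADPH-driven reaction ran 60 min at RT after 10 min compound preincubation; data scaled to 57 uM ketoconazole as 100% inhibition.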

A short description of experiment [7]: MultiTox-Fluor Cytotoxicity Assay - LYMP1-002 - Live Cells (AID 955). Note: potency is the fitted concentration of half-maximal effect. As to conditions: LYMP1-002 lymphoblastoid live-cell protease fluorescence viability; series mostly up to 46.1 µM. The essentials: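 In this qHTS viability format, lymphoblastoid cells (LYMP1-002, human) received compound for 16 hr at 37 C. Fluorogenic GF-AFC cleavage by viable cells was detected at 405/510 nm after 1 h at room temperature.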

Experiment [8] can be described thus: MultiTox-Fluor Cytotoxicity Assay - LYMP1-003 - Live Cells (AID 962). Note: potency is the fitted concentration of half-maximal effect. As to conditions: LYMP1-003 lymphoblastoid cells, MultiTox-Fluor live-cell protease fluorescence; series mostly up to 92.2 µM. The method, boiled down:
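Human lymphoblastoid line LYMP1-003 in complete culture medium, treated 16 hr with titrated compounds. Viable cells quantified via cell-permeant GF-AFC substrate fluorescence; AC50 derived by Hill fitting.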

Experiment [9] in a line: Cell Viability - LYMP2-008 (AID 980). Note: nearly all actives have a fitted effect of over 60% in size. Note: potency is the fitted concentration of half-maximal effect. Conditions: LYMP2-008 lymphoblastoid cell viability, qHTS; series mostly up to 92.2 µM. The essentials:
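Measured: ATP-dependent luminescence, proportional to viable cell number, in human lymphoblastoid cells treated 24 hr with compound in complete culture medium. Values are AC50s from Hill-equation modelling of qHTS titrations.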

A short description of experiment [10]: qHTS assay for small molecule agonists of the antioxidant response element (ARE) signaling pathway measured by Nrf2-dependant transcriptional activity - cell viability counter screen (AID 720653; active = well fitted curve in the direction sought with a large enough effect in the repeat runs; an effect the other way counts as inactive or inconclusive; note: potency is the fitted concentration of half-maximal effect; for max response: % is set by controls: 0 for no effect and ±100 for the full control effect). Conditions: ARE-bla HepG2 viability, CellTiter-Glo ATP luminescence, 16 h; max response: stronger effect = lower value. The essentials: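 ARE-bla HepG2 cells (2,000/well) rested 5 hrs at 37C/5% CO2, then exposed to compounds in DMSO for 16 hrs. Viability was read in the same wells as intracellular ATP by luminescence, 30 min at room temperature after reagent addition.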

For experiment [11], the target named is Cytochrome P450 1A2 (Homo sapiens) (UniProt P05177). Description: p450-cyp1a2 (AID 410; calls by dose curve; note: potency is the fitted concentration of half-maximal effect). Conditions: recombinant CYP1A2, luciferin-ME demethylation, luminescence; series mostly up to 57 µM. The essentials: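 Read-out is luminescence from luciferin produced by CYP1A2 demethylation of Luciferin-ME (100uM, at Km). Detection reagent stopped the 60 min NADPH-dependent reaction; signals were normalized to 57 uM furafylline.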
Cytochrome P450 1A2 (Homo sapiens), sequence (P05177 whole entry, looked up): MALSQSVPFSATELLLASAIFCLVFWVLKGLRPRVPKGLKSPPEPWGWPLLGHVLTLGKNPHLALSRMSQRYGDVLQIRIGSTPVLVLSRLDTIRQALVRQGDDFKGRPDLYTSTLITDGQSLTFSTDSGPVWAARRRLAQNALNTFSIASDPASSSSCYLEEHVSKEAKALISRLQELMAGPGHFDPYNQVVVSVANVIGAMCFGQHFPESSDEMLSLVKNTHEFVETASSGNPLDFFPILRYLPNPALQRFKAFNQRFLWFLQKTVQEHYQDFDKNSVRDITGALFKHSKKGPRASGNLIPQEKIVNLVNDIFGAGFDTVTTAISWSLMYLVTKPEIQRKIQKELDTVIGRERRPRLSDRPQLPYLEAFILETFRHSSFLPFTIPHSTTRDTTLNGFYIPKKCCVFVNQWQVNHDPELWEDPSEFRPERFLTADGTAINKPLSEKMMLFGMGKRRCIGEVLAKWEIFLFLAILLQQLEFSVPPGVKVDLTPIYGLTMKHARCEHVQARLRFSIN

In experiment [12] the target is Glucocorticoid receptor (Homo sapiens) (UniProt P04150). Description: GR-EFC Redistribution (AID 451; calls by dose curve; note: potency is the fitted concentration of half-maximal effect). As to conditions: CHO-K1 GR-EFC translocation, beta-gal luminescence, 2 h. The method, boiled down: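 CHO-K1 cells stably expressing nuclear-localized β-gal enzyme acceptor and GR fused C-terminally to the enzyme donor fragment; ligand-driven nuclear translocation restores β-gal by complementation. Compounds titrated up to 46 uM final, 2 h at 37 °C; luminescence read.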
Glucocorticoid receptor (Homo sapiens), sequence (P04150 whole entry, looked up, the tested form may be a part): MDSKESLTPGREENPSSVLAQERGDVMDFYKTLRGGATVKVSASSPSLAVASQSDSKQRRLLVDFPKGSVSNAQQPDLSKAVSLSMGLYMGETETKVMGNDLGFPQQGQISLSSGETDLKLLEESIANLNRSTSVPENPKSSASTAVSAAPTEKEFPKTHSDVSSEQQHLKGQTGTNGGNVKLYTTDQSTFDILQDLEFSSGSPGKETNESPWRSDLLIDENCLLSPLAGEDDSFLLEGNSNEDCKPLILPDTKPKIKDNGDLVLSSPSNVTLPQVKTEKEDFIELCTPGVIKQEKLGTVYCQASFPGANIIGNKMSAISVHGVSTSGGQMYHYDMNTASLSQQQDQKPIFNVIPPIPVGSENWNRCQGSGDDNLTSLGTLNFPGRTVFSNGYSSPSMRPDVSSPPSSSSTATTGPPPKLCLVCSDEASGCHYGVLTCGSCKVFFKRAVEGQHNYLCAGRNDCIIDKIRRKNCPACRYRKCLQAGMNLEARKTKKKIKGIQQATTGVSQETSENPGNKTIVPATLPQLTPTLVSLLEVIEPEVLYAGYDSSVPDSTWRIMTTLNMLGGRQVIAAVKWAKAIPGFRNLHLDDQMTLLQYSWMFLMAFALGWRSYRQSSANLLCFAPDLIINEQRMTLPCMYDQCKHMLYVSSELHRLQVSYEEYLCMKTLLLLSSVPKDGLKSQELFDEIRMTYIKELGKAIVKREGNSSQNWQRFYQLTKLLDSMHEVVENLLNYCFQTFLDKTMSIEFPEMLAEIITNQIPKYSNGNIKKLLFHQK

The target of experiment [13] is Cytochrome P450 2C9 (Homo sapiens) (UniProt P11712). Description: qHTS Assay for Inhibitors and Substrates of Cytochrome P450 2C9 (AID 883). Note: % is set by controls: 0 for no effect and ±100 for the full control effect; nearly all actives have a fitted effect of over 60% in size. As to conditions: recombinant CYP2C9, luciferin-H luminescence, 60 min; series mostly up to 57.1 µM. The method, boiled down:
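Human CYP2C9 (10nM) hydroxylated Luciferin-H (100uM, at its KM) to luciferin in 25mM KPO4. Compound was preincubated 10 min at 37C, then NADPH regeneration started a 60 min reaction at 37C. Luminescence was read after detection reagent, normalized to 57uM sulphaphenazole.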

Experiment [14] has as its target Cytochrome P450 2D6 (Homo sapiens) (UniProt P10635). Description: qHTS Assay for Inhibitors and Substrates of Cytochrome P450 2D6 (AID 891).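 Note: luciferin methyl ether substrate demethylated by CYP2D6 with NADPH regeneration; % is set by controls: 0 for no effect and ±100 for the full control effect; nearly all actives have a fitted effect of over 60% in size.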 Conditions: recombinant CYP2D6, luciferin-ME EGE luminescence; series mostly up to 57.1 µM. The essentials: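 Luminescent read-out of luciferin formed by 5 nM human CYP2D6 demethylating 30 uM Luciferin-ME EGE (Km level) over 60 min at room temperature after NADPH regeneration addition. Data normalized to full inhibition by 1.43 uM quinidine.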

Experiment [15] addresses Cytochrome P450 2C19 (Homo sapiens) (UniProt P33261). As to the kind of experiment: qHTS Assay for Inhibitors and Substrates of Cytochrome P450 2C19 (AID 899). Note: % is set by controls: 0 for no effect and ±100 for the full control effect; nearly all actives have a fitted effect of over 60% in size. Conditions: recombinant CYP2C19, luciferin-H EGE luminescence; series mostly up to 57.1 µM. The essentials: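 Human CYP2C19 (5nM) with Luciferin-H EGE at 10uM (its KM) in 50mM KPO4 was preincubated with compound for 10 min at 37C. NADPH regeneration started a 60 min 37C reaction. Luciferin was read by luminescence, normalized to 57uM ketoconazole.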

Where “and” joins values, the source holds several entries; their conditions need not be identical. Equal entries are not always repeated. Unmarked numbers belong to inactive results. Results filed as inconclusive are left out. Calls of active or inactive are those of the source. Unless noted, calls come from the whole dose curve; as a rule, active = well fitted curve in the direction sought with a large enough effect; inconclusive = small, poorly fitted or top-dose-only effect, or another doubt; inactive = no such curve, though single readings can be large; an effect the other way counts as inactive or inconclusive.

Data on seven compounds can be found in PubChem BioAssay (NCATS).

Cytochrome P450 3A4 (Homo sapiens), sequence (P08684 whole entry, looked up): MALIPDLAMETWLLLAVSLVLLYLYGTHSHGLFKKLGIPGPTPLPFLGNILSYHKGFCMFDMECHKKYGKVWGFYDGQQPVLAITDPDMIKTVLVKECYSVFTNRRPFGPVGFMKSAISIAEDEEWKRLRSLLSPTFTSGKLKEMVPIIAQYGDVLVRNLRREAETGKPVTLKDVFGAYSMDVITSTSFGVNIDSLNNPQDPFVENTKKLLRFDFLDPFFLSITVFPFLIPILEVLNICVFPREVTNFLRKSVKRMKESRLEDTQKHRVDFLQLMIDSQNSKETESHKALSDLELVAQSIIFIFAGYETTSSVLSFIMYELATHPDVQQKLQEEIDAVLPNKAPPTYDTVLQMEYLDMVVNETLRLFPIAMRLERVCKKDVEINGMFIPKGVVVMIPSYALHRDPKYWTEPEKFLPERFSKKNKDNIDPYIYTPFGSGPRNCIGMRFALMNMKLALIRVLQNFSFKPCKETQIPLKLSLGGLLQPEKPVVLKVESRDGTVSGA
Cytochrome P450 2C19 (Homo sapiens), sequence (P33261 whole entry, looked up): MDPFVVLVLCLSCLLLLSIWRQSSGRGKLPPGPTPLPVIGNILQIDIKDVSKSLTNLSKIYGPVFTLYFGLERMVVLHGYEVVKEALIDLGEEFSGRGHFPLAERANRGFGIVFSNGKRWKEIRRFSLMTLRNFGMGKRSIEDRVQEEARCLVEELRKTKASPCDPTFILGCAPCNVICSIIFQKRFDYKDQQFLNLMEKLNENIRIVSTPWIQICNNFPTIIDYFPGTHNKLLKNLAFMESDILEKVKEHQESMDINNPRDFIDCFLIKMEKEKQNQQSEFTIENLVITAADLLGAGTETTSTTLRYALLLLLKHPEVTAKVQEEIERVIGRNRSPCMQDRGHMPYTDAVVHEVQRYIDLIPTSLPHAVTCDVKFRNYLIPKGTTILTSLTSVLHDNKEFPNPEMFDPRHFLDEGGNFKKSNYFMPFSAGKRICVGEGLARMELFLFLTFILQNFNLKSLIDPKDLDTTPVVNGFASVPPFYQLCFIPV
Cytochrome P450 2C9 (Homo sapiens), sequence (P11712 whole entry, looked up): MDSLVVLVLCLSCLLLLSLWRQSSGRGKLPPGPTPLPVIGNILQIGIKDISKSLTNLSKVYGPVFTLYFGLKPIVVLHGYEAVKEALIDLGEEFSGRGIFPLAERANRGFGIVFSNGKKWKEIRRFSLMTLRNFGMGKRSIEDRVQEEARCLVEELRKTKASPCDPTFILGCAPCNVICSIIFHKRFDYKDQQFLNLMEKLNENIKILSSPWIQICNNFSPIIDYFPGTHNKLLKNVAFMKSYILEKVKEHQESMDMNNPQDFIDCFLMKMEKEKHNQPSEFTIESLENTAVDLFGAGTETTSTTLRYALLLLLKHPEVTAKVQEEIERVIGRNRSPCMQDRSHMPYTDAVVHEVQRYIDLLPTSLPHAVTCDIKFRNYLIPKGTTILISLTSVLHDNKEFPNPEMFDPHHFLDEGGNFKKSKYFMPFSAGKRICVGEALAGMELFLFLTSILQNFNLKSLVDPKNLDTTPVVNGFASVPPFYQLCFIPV
Cytochrome P450 2D6 (Homo sapiens), sequence (P10635 whole entry, looked up): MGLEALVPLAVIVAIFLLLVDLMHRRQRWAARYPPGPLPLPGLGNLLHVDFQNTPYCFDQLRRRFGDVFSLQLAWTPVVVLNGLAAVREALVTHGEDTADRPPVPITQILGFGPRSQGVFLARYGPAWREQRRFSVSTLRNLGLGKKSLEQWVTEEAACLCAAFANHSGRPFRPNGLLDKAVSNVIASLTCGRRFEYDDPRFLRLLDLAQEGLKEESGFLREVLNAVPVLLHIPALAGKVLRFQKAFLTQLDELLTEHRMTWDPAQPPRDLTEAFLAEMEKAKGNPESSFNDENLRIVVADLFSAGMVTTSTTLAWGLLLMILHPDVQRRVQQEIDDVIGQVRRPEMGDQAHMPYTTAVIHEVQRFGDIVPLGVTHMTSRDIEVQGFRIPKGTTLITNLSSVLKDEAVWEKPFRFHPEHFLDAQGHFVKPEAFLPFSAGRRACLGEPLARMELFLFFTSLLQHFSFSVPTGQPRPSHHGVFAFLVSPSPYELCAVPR

For the compound `COP(=O)(OC)O/C(=C\Cl)c1cc(Cl)c(Cl)cc1Cl`, the Potency in [1] is over 92 µM; in experiment [2], over 92 µM; in [3] it was 33.5 µM (active). Moreover, the call in experiment [4] was inactive. Moreover, in experiment [5], the caspase-3 activation is 2.58% [at 91.7 µM, primary cells freshly taken from rat, solvent-only wells 0%, staurosporine 100%]. Also, the Potency result in experiment [6], in experiment [7], in experiment [8] and in experiment [9] was “inactive” throughout. Moreover, the max response in experiment [10] is -14.8%.

As for `C[C@@H]1CC[C@@]2(OC1)O[C@H]1[C@@H](O)[C@H]3[C@@H]4CC[C@H]5C[C@@H](O[C@@H]6O[C@H](CO)[C@H](O[C@@H]7O[C@H](CO)[C@@H](O)[C@H](O[C@@H]8OC[C@@H](O)[C@H](O)[C@H]8O)[C@H]7O[C@@H]7O[C@H](CO)[C@@H](O)[C@H](O[C@@H]8O[C@H](CO)[C@@H](O)[C@H](O)[C@H]8O)[C@H]7O)[C@H](O)[C@H]6O)[C@H](O)C[C@]5(C)[C@H]4CC[C@]3(C)[C@H]1[C@@H]2C`, the Potency is 19.9 µM (active) in [1]; 24.4 µM (active) in [2]; 28.5 µM (active) in experiment [3]; 3.98 µM (active) in experiment [7]; 10 µM (active) in experiment [8]; 20 µM (active) in experiment [9]. In addition, in experiment [10], the Potency is 17.8 µM (active). The caspase-3 activation in experiment [5] is -2.38%. In addition, in experiment [6], the Potency entry was “inactive”.

`Oc1c(Br)c(Br)c(Br)c(Br)c1Br`: the Potency in [1] is over 92 µM; in experiment [2], over 92 µM; in experiment [3] it was 57 µM. Also, the caspase-3 activation in experiment [5] is 1.89%. The Potency result in [6], in experiment [7], in experiment [8] and in [9] was “inactive” in each case. The max response in experiment [10] was -1.75%.

For the compound `CC[C@]1(O)C(=O)OCc2c1cc1n(c2=O)Cc2cc3ccccc3nc2-1`, the results for the Potency in experiment [11] and in experiment [12] were 5.01 µM (active) and over 46 µM, respectively. In addition, the Potency result in experiment [13], in experiment [6], in experiment [14] and in [15] was “inactive” each time.

Regarding `Cc1ccc(O)cc1C`, the Potency in experiment [1], in [2] and in experiment [3] was over 92 µM in each case. Further, the max response in experiment [10] is -2.94%.

Take `OC(c1ccc(Cl)cc1)(c1ccc(Cl)cc1)C(Cl)(Cl)Cl`: the Potency in [1], in experiment [2] and in [3] was over 92 µM in each case. Further, the caspase-3 activation in experiment [5] was 1.02%. Further, the Potency entry in [6], in [7], in experiment [8] and in experiment [9] was “inactive” throughout. Also, the max response in experiment [10] was -1.65%.

Take `FC(F)(F)c1ccc(Cl)cc1`: the Potency in experiment [1], in [2] and in experiment [3] was over 92 µM throughout. In experiment [4], the outcome was inactive. In addition, the caspase-3 activation in experiment [5] was 5.86% [at 91.7 µM, primary cells freshly taken from rat, solvent-only wells 0%, staurosporine 100%]. Besides, the Potency entry in [6], in experiment [7], in [8] and in experiment [9] was “inactive” throughout. For the same compound, in experiment [10], the max response was 7.1% and -8.38%.
